Assay results reported in PubChem BioAssay AID1402 (National Center for Advancing Translational Sciences (NCATS), 2008).
Results filed as inconclusive are left out. Active and inactive are the calls of the source. Calls follow the shape of the dose curve; as a rule, active = well fitted curve in the direction sought with a large enough effect in the signal ratio; inconclusive = small, poorly fitted or top-dose-only effect, or effect the other way, or a change in a side signal; inactive = no such curve, though single readings can be large or run the other way; the % refers to the signal ratio.

Target: Lutropin-choriogonadotropic hormone receptor (Homo sapiens) (UniProt P22888)
Assay: Counterscreen for Agonists of Thyroid Stimulating Hormone Receptor: HTRF Activity in a Luteinizing Hormone Receptor Cell Line
From the text: NIH Chemical Genomics Center [NCGC] NIH Molecular Libraries Screening Centers Network [MLSCN] MLSCN Grant: 1 X01 MH080680-01 PI Name: Dr. Marvin Gershengorn, NIH NCGC Assay Overview: Confirmation of Thyroid Stimulating Hormone Receptor Agonists TSH is an alpha/beta heterodimeric glycoprotein hormone secreted from the anterior pituitary gland which belongs to the glycoprotein hormone family. The actions of TSH are mediated by a seven-transmembrane receptor, which upon TSH binding couples preferentially to the G-alpha (s) protein (Gs), resulting in activation of adenylate cyclase and increase in cyclic adenosine 3', 5' monophosphate (cAMP). The TSH receptor (THSR) is mainly expressed in thyroid follicular cells and regulates their growth and function. […] In order to confirm specificity of the compounds to the TSHR, a confirmatory assay was conducted on a similar family member, the Luteinizing Hormone (LH) receptor, transfected into a HEK 293 cell line, using an orthogonal detection technology to measure cAMP stimulation: antibody-based Homogeneous Time Resolved Fluorescence (HTRF).
NCGC Assay Protocol Summary: Homogeneous Time Resolved Fluorescence (HTRF) cAMP Assay. […] Plates were measured using the Envision plate reader (PerkinElmer, Boston, MA) with excitation at 330 nm and emissions of 615 nm and 660 nm. […]

Chain of Lutropin-choriogonadotropic hormone receptor (Homo sapiens) (P22888 whole entry, looked up): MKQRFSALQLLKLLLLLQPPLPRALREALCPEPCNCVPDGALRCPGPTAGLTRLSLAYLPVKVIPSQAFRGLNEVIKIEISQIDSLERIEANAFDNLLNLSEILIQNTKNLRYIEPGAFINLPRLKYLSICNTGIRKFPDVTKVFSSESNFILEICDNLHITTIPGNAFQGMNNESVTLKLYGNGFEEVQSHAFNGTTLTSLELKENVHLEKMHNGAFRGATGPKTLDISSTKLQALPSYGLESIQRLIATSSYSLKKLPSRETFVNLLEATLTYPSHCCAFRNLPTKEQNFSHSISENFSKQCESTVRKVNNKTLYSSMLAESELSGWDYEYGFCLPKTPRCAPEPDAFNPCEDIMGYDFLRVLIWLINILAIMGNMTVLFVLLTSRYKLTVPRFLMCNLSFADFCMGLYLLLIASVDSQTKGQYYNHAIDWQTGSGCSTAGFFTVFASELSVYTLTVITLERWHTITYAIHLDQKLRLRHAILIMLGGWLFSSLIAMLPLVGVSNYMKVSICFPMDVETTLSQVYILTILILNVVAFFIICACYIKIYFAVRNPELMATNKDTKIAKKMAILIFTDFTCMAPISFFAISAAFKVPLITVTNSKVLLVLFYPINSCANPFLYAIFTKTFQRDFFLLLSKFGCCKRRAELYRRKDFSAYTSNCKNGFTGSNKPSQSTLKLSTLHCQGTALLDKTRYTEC

SMILES	outcome
CCOC(=O)C1=C(N)Oc2c(c(=O)oc3ccccc23)C12C(=O)N(C)c1ccccc12 (configuration not stated)	inactive
C=CCN1C(=O)C2(C(C(=O)OC)=C(N)Oc3c2c(=O)oc2ccccc32)c2ccccc21 (configuration not stated)	inactive
